Molecules are shown by their SMILES. Counter-ions that a name gives are not always drawn. ± gives the uncertainty stated by the source.

In the supplement of paper PMC6288085 one finds food intake data, which are given here for four compounds.

The test system of this test is Caenorhabditis elegans N2. The test is described as follows: food intake (mean delta OD600 / animal over 72 h) with 50 uM loxapine co-treatment (OD600 units per animal); higher = more food eaten (less suppression of loxapine-induced hyperphagia). As to conditions: first compound 33 µM, loxapine concentration 50 µM. As for the experimental part: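 C. elegans N2 adults (FUDR-sterilised, day 1) in 96-well plates fed gamma-irradiated bacteria. Each library drug (MedChemExpress FDA-approved library) at 33 uM was combined with loxapine at 50 uM. Food intake was measured as bacterial clearance: the change in OD600 from day 1 to 72 h, normalised per animal (mean over 14-21 wells of about 10-12 worms). Drugs flagged for bacterial lysis or sickness were excluded by the authors.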
As to `COc1ccc(CCN(C)CCCN2CCc3cc(OC)c(OC)cc3CC2=O)cc1OC` [zatebradine] + CN1CCN(C2=Nc3ccccc3Oc3ccc(Cl)cc32)CC1 [loxapine], the food intake was determined as 0.0232 ± 0.0027. As for `CCOC(=O)[C@H](CCc1ccccc1)N[C@@H](C)C(=O)N1Cc2ccccc2C[C@H]1C(=O)O` [quinapril (hydrochloride)] + CN1CCN(C2=Nc3ccccc3Oc3ccc(Cl)cc32)CC1 [loxapine], the food intake came out at 0.0212 ± 0.003. Consider `CN(CCOc1ccc(CC2SC(=O)NC2=O)cc1)c1ccccn1` (centres undefined) [rosiglitazone (maleate)] + CN1CCN(C2=Nc3ccccc3Oc3ccc(Cl)cc32)CC1 [loxapine], for which the food intake stood at 0.0207 ± 0.002. For `CN(C)CCOC(c1ccccc1)c1ccccc1.Cn1c(=O)c2[nH]c(Cl)nc2n(C)c1=O` [dimenhydrinate] + CN1CCN(C2=Nc3ccccc3Oc3ccc(Cl)cc32)CC1 [loxapine], the food intake amounted to 0.0239 ± 0.0029.
